Results published in PubChem BioAssay (NCATS).
Inconclusive results are not listed. Active and inactive are the calls of the source. Unless noted, the call rests on the fitted dose curve; in most records, active means well fitted curve in either direction with a large enough effect (not every such curve was filed as active); inconclusive means small, poorly fitted or top-dose-only effect, or another doubt; inactive means flat fitted curve, though single readings scatter.

Columns and labels:
[1] = target: Lysosomal acid glucosylceramidase (Homo sapiens) (UniProt P04062); test: Glucocerebrosidase-p2 (AID 348; in the data active means potency below about 10 µM; further: potency means the concentration at half of the fitted maximal effect); conditions: purified GBA, blue fluorogenic substrate, 40 min
Method in brief: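 Compounds titrated from 0.6 nM upwards against 0.2 nM enzyme in pH 5.9 citric acid/KH2PO4, taurocholate, tween-20; blue fluorogenic substrate 80 uM, 40 min room temperature, stopped and read Ex 365/Em 440 for AC50.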

[2] = AP1 Signaling Pathway (AID 357); conditions: ME-180 AP-1-bla reporter, EGF-induced, beta-lactamase ratio, 5 h; at 7.69 µM (top of the series) unless noted;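 further: ME-180 reporter cells stimulated with EGF at its EC50 level; on the % scale 0 is the no-effect control and ±100 the full control effect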
Method in brief: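 AP-1-bla ME-180 cells, Opti-MEM + 0.5% dialyzed FBS, plated overnight 37 °C. Cpd titration + EC50 EGF, 5 h 37 °C. CCF4 2.5 h RT; ex 405, em 460/530 ratio → %activity, AC50.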

[3] = target: Cytochrome P450 1A2 (Homo sapiens) (UniProt P05177); test: p450-cyp1a2 (AID 410; calls by dose curve; further: potency means the concentration at half of the fitted maximal effect); conditions: recombinant CYP1A2, luciferin-ME demethylation, luminescence; series mostly up to 57 µM
Method in brief: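 Inhibition was calculated relative to 57 uM furafylline (full inhibition). The reaction used human CYP1A2 at 20nM with Luciferin-ME at its Km, 100uM, driven by an NADPH-regenerating system for 60 min at room temperature.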

[4] = NFAT Signaling Pathway (AID 444); conditions: Jurkat NFAT-bla M1, carbachol, beta-lactamase ratio, 5 h; at 7.69 µM (top of the series) unless noted;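 further: carbachol stimulus at about its EC50 of 1 µM final; on the % scale 0 is the no-effect control and ±100 the full control effect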
Method in brief: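 Read-out: CCF4 FRET ratio (460 nm/530 nm) after 1 h RT dye loading, used for %activity and AC50 from titration series. Cells: Jurkat NFAT-β-lactamase/M1 line, treated with compound plus 1 uM carbachol for 5 h, 37 °C.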

[5] = Stat Signaling Pathway (AID 446); conditions: ME-180 SIE beta-lactamase reporter, IL-6 stimulated, 5 h; at 7.69 µM (top of the series) unless noted;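 further: ME-180 cervical cancer cells given 40 pM IL-6 alongside compound; SIE-controlled beta-lactamase reporter measured as 460/530 nm FRET emission ratio; on the % scale 0 is the no-effect control and ±100 the full control effect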
Method in brief: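 Reporter line: ME-180 cervical carcinoma, SIE-beta-lactamase. Treatment: compound with 40 pM IL-6, 5 hrs, 37 C, in low-serum OPTI-MEM with 10 mM HEPES pH 7.3. Detection: 460/530 nm fluorescence.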

[6] = target: Glucocorticoid receptor (Homo sapiens) (UniProt P04150); test: GR-GFP Redistribution (AID 450;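 active means compounds whose dose series gives a full or clear partial fitted curve of increased nuclear translocation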; further: potency means the concentration at half of the fitted maximal effect); conditions: U2OS GR-GFP nuclear translocation, laser cytometry, 2 h
[7] = target: Glucocorticoid receptor (Homo sapiens) (UniProt P04150); test: GR-EFC Redistribution (AID 451; calls by dose curve; further: potency means the concentration at half of the fitted maximal effect); conditions: CHO-K1 GR-EFC translocation, beta-gal luminescence, 2 h
Method in brief: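 Translocation of GR-ED fusion to nuclear EA restores b-gal, read by luminescence after 1 h room-temperature detection. Engineered CHO-K1 biosensor cells, 1,000/well, exposed 2 h at 37 C to titrations up to 46 uM final.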

[8] = target: Mitogen-activated protein kinase 10 (Mus musculus) (UniProt Q61831); test: JNK3 AlphaScreen Assay (AID 530); conditions: JNK3 lysate, c-Jun phosphorylation; series mostly up to 57.1 µM;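 further: kinase came from lysate of stimulated human HepG2 cells; signal reports phosphorylation of biotinylated GST-cJun 1-79 at Ser73 with 10 µM ATP; on the % scale 0 is the no-effect control and ±100 the full control effect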
Method in brief: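 Room-temperature AlphaScreen kinase assay; pre-activated HepG2 lysate as JNK3 source, biotin-GST-cJun(1-79) substrate, 10 uM ATP, compound 15 min preincubation.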

[9] = target: 3',5'-cyclic-AMP phosphodiesterase 4B (Homo sapiens) (UniProt Q07343); test: qHTS Assay for Inhibitors of PDE-IV (AID 607; active means well fitted activation curve with a large enough effect in the main read-out, with a control signal flat, not every such curve was filed as active; further: % of control where 0% means no effect); conditions: HEK293 ACTOne CNG channel cells, membrane potential fluorescence; series mostly up to 22.9 µM
Method in brief: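 Cell-based read-out of cAMP via a modified cyclic nucleotide-gated channel and membrane potential dye (535/590 nm) in HEK293 cells expressing PDE4 endogenously. Compounds tested up to 22.9 uM final; 100 uM RO 20-1724 reference.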

[10] = target: Cytochrome P450 3A4 (Homo sapiens) (UniProt P08684); test: qHTS Assay for Inhibitors and Substrates of Cytochrome P450 3A4 (AID 884; active means well fitted curve in the direction sought with a large enough effect; an effect the other way counts as inactive or inconclusive; further: potency means the concentration at half of the fitted maximal effect; nearly all actives have a fitted effect of over 50% in size); conditions: recombinant CYP3A4, Luciferin-PPXE luminescence; series mostly up to 57.1 µM
Method in brief: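 20 nM human CYP3A4 with 25 uM Luciferin-PPXE (at KM) in 200 mM KPO4, preincubated 10 min with compound; NADPH regeneration started a 60 min RT reaction. Luciferin detected by luminescence, normalized to 57 uM ketoconazole as full inhibition.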

[11] = target: Cytochrome P450 3A4 (Homo sapiens) (UniProt P08684); test: qHTS Assay for Activators of Cytochrome P450 3A4 (AID 885; active means well fitted curve in the direction sought with a large enough effect; an effect the other way counts as inactive or inconclusive; further: nearly all actives have a fitted effect of over 65% in size); conditions: recombinant CYP3A4, Luciferin-PPXE luminescence, 60 min; series mostly up to 57.1 µM
Method in brief: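 Signal was normalized against complete inhibition by 57 uM ketoconazole. The reaction used 20nM CYP3A4 with 25uM Luciferin-PPXE, 10-min compound preincubation and a 60-min NADPH-supported step at RT.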

[12] = Primary qHTS for small molecule stabilizers of the endoplasmic reticulum resident proteome: Secreted ER Calcium Modulated Protein (SERCaMP) assay (AID 1508630; active means well fitted curve in the direction sought with a large enough effect; an effect the other way counts as inactive or inconclusive; further: on the % scale 0 is the no-effect control and ±100 the full control effect); conditions: SH-SY5Y GLuc-SERCaMP (Gaussia luciferase released on ER calcium loss) secretion, thapsigargin, luminescence; series mostly up to 38.4 µM
Method in brief: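 GLuc-SERCaMP-expressing SH-SY5Y cells, pretreated 16 h with compound, are challenged with thapsigargin to empty ER calcium stores; after 4 h, coelenterazine is added directly to the medium and luminescence is imaged.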

[13] = target: Cytochrome P450 2C19 (Homo sapiens) (UniProt P33261); test: qHTS Assay for Inhibitors and Substrates of Cytochrome P450 2C19 (AID 899; active means well fitted curve in the direction sought with a large enough effect; an effect the other way counts as inactive or inconclusive; further: nearly all actives have a fitted effect of over 60% in size; further: potency means the concentration at half of the fitted maximal effect); conditions: recombinant CYP2C19, luciferin-H EGE luminescence; series mostly up to 57.1 µM
Method in brief: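 Luminescence readout of luciferin formed from 10uM Luciferin-H EGE (KM level) by 5 nM CYP2C19 in 50mM KPO4. 60 min NADPH-driven reaction at 37C after 10 min compound preincubation; data scaled to 57uM ketoconazole inhibition.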

[14] = Confirmation and Secondary Assay for Modulators of Hemoglobin Beta Chain Splicing at IVS2 705 locus (AID 930; active means well fitted curve in the direction sought with a large enough effect; an effect the other way counts as inactive or inconclusive;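 further: HeLa cells stably expressing the EGFP-705 splicing reporter; % of control where 0% means no effect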); conditions: HeLa EGFP-705 splicing reporter, GFP fluorescence, 48 h; series mostly up to 38.3 µM
Method in brief: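 Restored EGFP fluorescence after 2-day compound exposure reports splicing correction in IVS2-705 EGFP reporter HeLa cells; positive control was 500 nM splice-blocking PNA oligo. Signal measured as well total peak GFP intensity (488 nm excitation).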

[15] = Confirmation and Secondary Assay for Modulators of Hemoglobin Beta Chain Splicing at IVS2 654 locus (AID 910; active means well fitted curve in the direction sought with a large enough effect; an effect the other way counts as inactive or inconclusive;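 further: HeLa cells stably carrying EGFP split by mutant beta-globin IVS2-654 intron; per-well total GFP intensity by laser scanning cytometry after 2-day treatment; % of control where 0% means no effect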); conditions: HeLa EGFP-654 splicing reporter, GFP fluorescence, 48 h; series mostly up to 38.3 µM
Method in brief: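 Readout: per-well total peak green fluorescence (488 nm ex, 500–520 nm em) from objects 5–250 µm, reflecting correct splicing of an EGFP-654 reporter. Compounds were applied for 2 days at 37 °C to overnight-plated HeLa EGFP-654 cells; controls were DMSO and 500 nM IVS2-654 PNA.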

[16] = qHTS Assay for Identification of Small Molecule Agonists for Hypoxia Response Element Signaling Pathway (AID 914; active means well fitted activation curve with a large enough effect in the signal ratio, with a control signal flat, not every such curve was filed as active; the % refers to the signal ratio; further: potency means the concentration at half of the fitted maximal effect); conditions: ME-180 (cervical carcinoma) HRE-bla reporter, beta-lactamase ratio, CoCl2, 17 h; activation: hits give high values
Method in brief: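 AC50 values come from titration-series %Activity, taken as the 460/530nm ratio of CCF4 fluorescence (excitation 405nm). CellSensor HRE-bla ME-180 cells were treated 17 hours at 37 C with compound plus an EC50 level of CoCl2.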

Chain of Cytochrome P450 1A2 (Homo sapiens) (P05177 whole entry, looked up): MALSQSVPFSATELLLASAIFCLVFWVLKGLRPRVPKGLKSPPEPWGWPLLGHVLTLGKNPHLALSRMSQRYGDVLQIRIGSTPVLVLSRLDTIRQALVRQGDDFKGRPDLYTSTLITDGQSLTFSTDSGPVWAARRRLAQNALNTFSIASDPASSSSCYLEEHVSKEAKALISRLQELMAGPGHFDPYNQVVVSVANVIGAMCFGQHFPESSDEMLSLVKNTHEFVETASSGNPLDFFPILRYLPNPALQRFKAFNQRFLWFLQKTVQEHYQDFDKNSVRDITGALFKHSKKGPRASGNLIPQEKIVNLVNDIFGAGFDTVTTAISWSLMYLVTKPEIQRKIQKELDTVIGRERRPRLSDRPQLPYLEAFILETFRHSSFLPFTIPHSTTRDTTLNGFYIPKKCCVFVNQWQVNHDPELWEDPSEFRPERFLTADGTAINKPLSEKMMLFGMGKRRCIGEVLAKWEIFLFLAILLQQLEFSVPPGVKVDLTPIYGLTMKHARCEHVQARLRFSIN
Chain of Cytochrome P450 3A4 (Homo sapiens) (P08684 whole entry, looked up): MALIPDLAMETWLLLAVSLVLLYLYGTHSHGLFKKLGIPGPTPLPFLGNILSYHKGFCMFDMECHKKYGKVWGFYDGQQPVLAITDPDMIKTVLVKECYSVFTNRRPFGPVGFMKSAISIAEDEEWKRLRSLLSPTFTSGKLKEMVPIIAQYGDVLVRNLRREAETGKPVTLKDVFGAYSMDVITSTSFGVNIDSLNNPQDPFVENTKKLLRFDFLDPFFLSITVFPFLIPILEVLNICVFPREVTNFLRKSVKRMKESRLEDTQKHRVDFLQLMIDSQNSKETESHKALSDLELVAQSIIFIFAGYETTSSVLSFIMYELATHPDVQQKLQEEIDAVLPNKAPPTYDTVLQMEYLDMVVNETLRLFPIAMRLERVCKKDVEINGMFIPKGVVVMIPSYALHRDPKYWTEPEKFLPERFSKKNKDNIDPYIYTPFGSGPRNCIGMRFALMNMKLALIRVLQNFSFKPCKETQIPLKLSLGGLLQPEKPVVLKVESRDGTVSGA
Chain of Lysosomal acid glucosylceramidase (Homo sapiens) (P04062 whole entry, looked up): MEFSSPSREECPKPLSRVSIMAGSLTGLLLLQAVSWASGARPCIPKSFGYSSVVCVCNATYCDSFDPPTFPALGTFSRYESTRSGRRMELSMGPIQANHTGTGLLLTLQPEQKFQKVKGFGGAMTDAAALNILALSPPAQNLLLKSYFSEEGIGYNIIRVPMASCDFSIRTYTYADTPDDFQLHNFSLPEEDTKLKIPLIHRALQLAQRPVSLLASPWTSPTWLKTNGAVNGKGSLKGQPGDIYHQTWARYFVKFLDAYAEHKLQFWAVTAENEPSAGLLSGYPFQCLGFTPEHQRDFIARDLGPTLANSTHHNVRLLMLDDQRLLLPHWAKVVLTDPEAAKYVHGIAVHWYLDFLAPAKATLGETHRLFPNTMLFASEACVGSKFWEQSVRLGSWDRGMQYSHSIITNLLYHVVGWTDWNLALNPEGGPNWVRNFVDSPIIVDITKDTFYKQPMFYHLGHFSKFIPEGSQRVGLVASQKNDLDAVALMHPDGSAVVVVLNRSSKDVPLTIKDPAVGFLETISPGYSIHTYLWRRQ
Chain of Cytochrome P450 2C19 (Homo sapiens) (P33261 whole entry, looked up): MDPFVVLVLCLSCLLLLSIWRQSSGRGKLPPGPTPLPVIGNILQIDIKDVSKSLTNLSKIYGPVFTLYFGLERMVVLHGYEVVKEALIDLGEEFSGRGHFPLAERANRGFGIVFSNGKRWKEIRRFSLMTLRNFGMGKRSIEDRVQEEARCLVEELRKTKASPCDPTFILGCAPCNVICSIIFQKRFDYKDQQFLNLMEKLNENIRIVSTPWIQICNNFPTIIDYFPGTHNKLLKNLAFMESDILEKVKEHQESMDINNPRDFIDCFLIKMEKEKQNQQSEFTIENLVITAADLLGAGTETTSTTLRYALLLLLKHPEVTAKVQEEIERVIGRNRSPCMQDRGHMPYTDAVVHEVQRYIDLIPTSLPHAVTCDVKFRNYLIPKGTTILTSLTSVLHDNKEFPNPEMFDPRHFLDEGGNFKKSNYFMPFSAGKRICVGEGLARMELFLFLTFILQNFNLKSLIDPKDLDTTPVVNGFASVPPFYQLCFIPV
Chain of 3',5'-cyclic-AMP phosphodiesterase 4B (Homo sapiens) (Q07343 whole entry, looked up): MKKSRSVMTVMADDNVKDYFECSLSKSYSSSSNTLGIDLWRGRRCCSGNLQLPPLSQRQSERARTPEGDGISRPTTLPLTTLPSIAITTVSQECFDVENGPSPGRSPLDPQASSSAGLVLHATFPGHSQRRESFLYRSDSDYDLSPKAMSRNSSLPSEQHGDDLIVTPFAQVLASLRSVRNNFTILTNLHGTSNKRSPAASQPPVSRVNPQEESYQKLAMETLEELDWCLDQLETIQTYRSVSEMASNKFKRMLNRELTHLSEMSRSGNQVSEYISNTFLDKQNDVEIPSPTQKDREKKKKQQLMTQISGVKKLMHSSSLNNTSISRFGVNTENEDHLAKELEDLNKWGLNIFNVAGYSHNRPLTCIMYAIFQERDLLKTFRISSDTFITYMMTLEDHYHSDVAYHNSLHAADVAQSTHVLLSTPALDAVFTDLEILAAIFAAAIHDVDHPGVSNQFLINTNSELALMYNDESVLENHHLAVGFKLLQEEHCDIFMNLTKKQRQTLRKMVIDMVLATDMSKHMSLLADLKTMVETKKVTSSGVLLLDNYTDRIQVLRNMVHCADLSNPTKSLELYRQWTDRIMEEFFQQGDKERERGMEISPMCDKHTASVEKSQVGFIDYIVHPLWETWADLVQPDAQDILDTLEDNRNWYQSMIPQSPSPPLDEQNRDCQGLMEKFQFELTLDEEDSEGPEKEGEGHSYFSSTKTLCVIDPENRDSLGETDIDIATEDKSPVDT
Chain of Glucocorticoid receptor (Homo sapiens) (P04150 whole entry, looked up, the tested form may be a part): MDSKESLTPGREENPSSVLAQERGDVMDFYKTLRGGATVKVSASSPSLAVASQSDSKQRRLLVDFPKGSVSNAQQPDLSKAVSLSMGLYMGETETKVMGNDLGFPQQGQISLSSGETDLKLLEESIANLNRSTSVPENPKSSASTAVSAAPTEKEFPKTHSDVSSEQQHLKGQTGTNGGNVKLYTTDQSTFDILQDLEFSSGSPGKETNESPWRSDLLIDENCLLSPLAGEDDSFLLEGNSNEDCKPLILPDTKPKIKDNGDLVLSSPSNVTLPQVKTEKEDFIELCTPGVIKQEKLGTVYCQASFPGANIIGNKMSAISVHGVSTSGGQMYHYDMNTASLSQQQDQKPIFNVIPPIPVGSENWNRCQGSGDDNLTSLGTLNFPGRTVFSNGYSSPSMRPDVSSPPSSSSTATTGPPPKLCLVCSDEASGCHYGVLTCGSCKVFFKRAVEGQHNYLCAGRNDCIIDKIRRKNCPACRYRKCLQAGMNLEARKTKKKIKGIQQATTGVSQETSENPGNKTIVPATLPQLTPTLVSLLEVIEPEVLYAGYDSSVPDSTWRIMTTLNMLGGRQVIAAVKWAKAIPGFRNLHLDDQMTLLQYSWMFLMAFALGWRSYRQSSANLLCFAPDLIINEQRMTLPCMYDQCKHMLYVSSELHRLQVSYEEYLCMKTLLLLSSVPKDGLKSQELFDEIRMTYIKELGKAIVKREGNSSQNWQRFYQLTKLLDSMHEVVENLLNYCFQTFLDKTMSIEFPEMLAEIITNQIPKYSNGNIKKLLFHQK

COc1ccc(Oc2ncc3ncc(=O)n(Cc4cccs4)c3n2)cc1
inactive: Potency [1] > 11.4 µM | activity change, negative = inhibition [2] -29.2% | activity change, negative = inhibition [4] -6.6% | activity, negative = inhibition [5] -28.6% | Potency [6] > 9.22 µM | Potency [7] > 46 µM | Potency [8] | Potency [9] | Potency [11] | outcome [12]
active: Potency [3] 10 µM | Potency [10] 3.16 µM

CN(C)c1ncc2nc(-c3ccc(F)cc3)c(=O)n(CCC#N)c2n1
inactive: Potency [1] > 11.4 µM | activity change, negative = inhibition [2] 4.59% | activity change, negative = inhibition [4] 8.55% | activity, negative = inhibition [5] 23.5% | Potency [6] > 9.22 µM | Potency [7] > 46 µM | Potency [8] | Potency [9] | outcome [12]
active: Potency [3] 1.26 µM

Cc1cccc(CNc2cc(-c3cccc(C#N)c3)ncn2)c1
active: Potency [3] 0.158 µM | Potency [10] 7.94 µM | Potency [13] 6.31 µM
inactive: Potency [1] > 11.4 µM | activity change, negative = inhibition [2] -11.1% | activity change, negative = inhibition [4] 7.94% | activity, negative = inhibition [5] -3.7% | Potency [6] > 46 µM | Potency [7] > 46 µM | Potency [8] | Potency [9] | Potency [11] | outcome [14] | outcome [12]

Cn1c(=O)c(CCc2ccccc2)nc2cncnc21
active: Potency [3] 7.94 µM
inactive: Potency [1] > 11.4 µM | activity change, negative = inhibition [2] -10.9% | activity change, negative = inhibition [4] -3.66% | activity, negative = inhibition [5] -13.2% | Potency [6] > 9.22 µM | Potency [7] > 46 µM | Potency [8] | Potency [9] | Potency [11] | outcome [12]

O=c1c(-c2ccccc2)nc2cncnc2n1Cc1ccccc1Cl
active: Potency [3] 2 µM
inactive: Potency [1] > 11.4 µM | activity change, negative = inhibition [2] 1.43% | activity change, negative = inhibition [4] -6.41% | activity, negative = inhibition [5] 5.03% | Potency [6] > 9.22 µM | Potency [7] > 46 µM | Potency [8] | outcome [12]

N#Cc1cccc(-c2cc(-n3ccnc3)ncn2)c1
active: Potency [3] 0.126 µM | Potency [10] 0.398 µM | Potency [13] 0.158 µM
inactive: Potency [1] > 11.4 µM | activity change, negative = inhibition [2] 0.101% | activity change, negative = inhibition [4] 4.55% | activity, negative = inhibition [5] 10.7% | Potency [6] > 46 µM | Potency [7] > 46 µM | Potency [8] | Potency [9] | Potency [11] | Potency [15] | outcome [14] | outcome [12]

N#CCCn1c(=O)cnc2cnc(OCc3ccccc3)nc21
active: Potency [3] 12.6 µM
inactive: Potency [1] > 11.4 µM | activity change, negative = inhibition [2] -4.07% | activity change, negative = inhibition [4] 0.323% | activity, negative = inhibition [5] -5.03% | Potency [6] > 9.22 µM | Potency [7] > 46 µM | Potency [8] | Potency [9] | Potency [13] | outcome [12]

COc1ccc(-n2c(=O)c(C)nc3cnc(Nc4ccccc4)nc32)cc1
inactive: Potency [1] > 11.4 µM | activity change, negative = inhibition [2] -25% | activity change, negative = inhibition [4] 0.929% | activity, negative = inhibition [5] -5.94% | Potency [6] > 9.22 µM | Potency [7] > 46 µM | Potency [8] | Potency [9] | Potency [11] | outcome [12]
active: Potency [3] 5.01 µM

COCCn1c(=O)c(-c2ccc(F)c(F)c2)nc2cncnc21
inactive: Potency [1] > 11.4 µM | activity change, negative = inhibition [2] -26.5% | activity change, negative = inhibition [4] -12.1% | activity, negative = inhibition [5] 0.716% | Potency [6] > 9.22 µM | Potency [7] > 46 µM | Potency [8] | Potency [9] | Potency [11] | outcome [12]
active: Potency [3] 0.251 µM

COc1ccc(Oc2ncc3nc(-c4cccs4)c(=O)n(C)c3n2)cc1
inactive: Potency [1] > 11.4 µM | activity change, negative = inhibition [2] 18.3% | activity change, negative = inhibition [4] 28.2% | activity, negative = inhibition [5] 27.9% | Potency [6] > 9.22 µM | Potency [7] > 46 µM | Potency [8] | Potency [9] | Potency [11] | outcome [12]
active: Potency [3] 3.16 µM | Potency [10] 3.98 µM | Potency [16] 3.16 µM

CCNc1ncc2nc(-c3ccc(F)cc3)c(=O)n(CCC#N)c2n1
active: Potency [3] 0.631 µM
inactive: Potency [1] > 11.4 µM | activity change, negative = inhibition [2] -13.4% | activity change, negative = inhibition [4] -10% | activity, negative = inhibition [5] 16.7% | Potency [6] > 9.22 µM | Potency [7] > 46 µM | Potency [8] | outcome [12]

Cc1nc2cncnc2n(-c2ccccc2)c1=O
active: Potency [3] 10 µM
inactive: Potency [1] > 11.4 µM | activity change, negative = inhibition [2] -11.8% | activity change, negative = inhibition [4] -0.117% | activity, negative = inhibition [5] -12.5% | Potency [6] > 9.22 µM | Potency [7] > 46 µM | Potency [8] | Potency [9] | Potency [11] | outcome [12]

Cc1nc2cnc(Oc3ccccc3)nc2n(-c2ccccc2)c1=O
active: Potency [3] 10 µM
inactive: Potency [1] > 11.4 µM | activity change, negative = inhibition [2] -7.96% | activity change, negative = inhibition [4] 9.01% | activity, negative = inhibition [5] -3.48% | Potency [6] > 9.22 µM | Potency [7] > 46 µM | Potency [8] | Potency [9] | Potency [11] | outcome [12]

Cn1c(=O)c(-c2cccc(Cl)c2)nc2cncnc21
active: Potency [3] 0.501 µM
inactive: Potency [1] > 11.4 µM | activity change, negative = inhibition [2] -7.56% | activity change, negative = inhibition [4] -2.65% | activity, negative = inhibition [5] -10.2% | Potency [6] > 9.22 µM | Potency [7] > 46 µM | Potency [8] | Potency [9] | outcome [12]
